The text below walks through data of PubChem BioAssay (NCI).

This is part of a sample that, as a whole, favours compounds with a hit. Of some 79,000 tested, about 15% had one in any assay. Values without a mark were called inactive. Active and inactive are the calls of the source. Rule as the data show it: active = growth inhibition above about 70%; inactive = the rest.

This assay in a line: NCI Yeast Anticancer Drug Screen. Data for the rad50 strain (AID 155).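 Also: 0% = growth of vehicle-only cultures of the same strain.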 The note with it: S. cerevisiae rad50 strain growth inhibition, stronger effect = higher value. As to the method:
Growth inhibition of yeast strains with defined genetic alterations is measured as a screen for potential anti-cancer activity. Selected strains with alterations in DNA damage repair or cell cycle control were exposed to compounds and growth inhibition was measured relative to vehicle treated controls. The strain used in this assay is rad50

Where [1] appears, read: at 5.0 µM (retest, dose inferred, filed as 0.5).
Setting [2] is: at 50.0 µM (retest, dose inferred, filed as 5.0).

Turning to `N#CCC(=O)N/N=C(\c1ccccc1)C(c1ccccc1)C1(O)C(=O)Nc2c(Cl)ccc(Cl)c21` (stereo not given), the growth inhibition by setting is: (at 1.2 µM) 5%; (at 3.7 µM) 0%; under setting [1], 7%; (at 11.0 µM) 8%; (at 33.0 µM) 15%; under setting [2], 51%. Also, the growth inhibition by setting is: (at 50.0 µM) 43.8%; (at 100.0 µM) 25%.
As to `CCCNCC(=O)O[C@]1(CC)C(=O)OCc2c1cc1n(c2=O)Cc2cc3ccccc3nc2-1`, the growth inhibition runs as follows: (at 1.2 µM) 83% (active); (at 3.7 µM) 88% (active); under setting [1], 78% (active); (at 11.0 µM) 92% (active); (at 33.0 µM) 92% (active); under setting [2], 90% (active). Moreover, the growth inhibition is 82.5% (active) (at 50.0 µM) and 92% (active) (at 100.0 µM).
On to `CC1=NN(C(=O)CC(=O)NC(=O)/C=C\c2ccccc2)C(=O)C1N=Nc1ccc([N+](=O)[O-])cc1` (stereo not given), for which the growth inhibition by setting is: (at 1.2 µM) -7%; (at 3.7 µM) -10%; under setting [1], -1%; (at 11.0 µM) 38%; (at 33.0 µM) 73% (active); under setting [2], 87% (active). Further, the growth inhibition reads like this: (at 50.0 µM) 59.1%; (at 100.0 µM) 71% (active).
Take `CCCCCCCCCCCCCCN`: the growth inhibition by setting is: (at 1.2 µM) 11%; (at 3.7 µM) 17%; under setting [1], 100% (active); (at 11.0 µM) 11%; (at 33.0 µM) 52%; under setting [2], 97% (active). In addition, the growth inhibition by setting is: (at 50.0 µM) 90.3% (active); (at 100.0 µM) 98% (active).
For `CC(C)OP(=O)(OC(C)C)/C(Cl)=N/Nc1ccc([N+](=O)[O-])cc1`, the growth inhibition is -10% (at 1.2 µM); -21% (at 3.7 µM); 19% under setting [1]; 61% (at 11.0 µM); 93% (active) (at 33.0 µM); 95% (active) under setting [2]. Also, the growth inhibition reads like this: (at 50.0 µM) 88.7% (active); (at 100.0 µM) 94% (active).
